High-throughput results (PubChem)
ROMK mod: human ROMK K+ channel modulation, primary screen; P48048; B-score at 10 µM; Tet-inducible ROMK, thallium flux fluorescence; actives lie on both sides; hit rate 2% among 130,000;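 active means signal ratio slope over the read window, or its plate-corrected B-score, at least 3 SD from the plate mean, either direction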;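 further: B-score of the F/F0 ratio slope over 7 to 12 s after thallium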
S1P4 agonist: human S1P4 receptor agonism; O95977; S1P4-expressing cell line, agonist reporter assay; activation, % at 4.98 µM; hit rate 0.35% among 220,000; in the data active means activation above about 11%;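 further: 0% = DMSO vehicle and 100% = reference agonist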
S1P4 antagonist: antagonists of human S1P4 receptor; O95977; S1P4-expressing cells, antagonist mode, reporter read-out; inhibition, % at 4.98 µM; hit rate 0.26% among 220,000; AID 1510; in the data active means inhibition above about 29%;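 further: 0% = wells stimulated with agonist and 100% = vehicle wells without agonist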
S1P3 antag: blocks the human S1P3 receptor. CHO S1P3 NFAT-BLA reporter, FRET fluorescence, antagonist mode. AID 485. inhibition, % at 4.98 µM. hit rate 0.27% among 170,000;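 active means inhibition above the plate cutoff, the mean inhibition of test wells on that plate plus 3 SD, cut at about 28% in these data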;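 further: cells challenged with S1P at its EC80 of 0.8 µM; blue over green emission ratio from cleaved BLA substrate after 4 h stimulation; 0% = S1P-stimulated wells and 100% = unstimulated DMSO-only wells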
Target sequence (Q99500 whole entry, looked up): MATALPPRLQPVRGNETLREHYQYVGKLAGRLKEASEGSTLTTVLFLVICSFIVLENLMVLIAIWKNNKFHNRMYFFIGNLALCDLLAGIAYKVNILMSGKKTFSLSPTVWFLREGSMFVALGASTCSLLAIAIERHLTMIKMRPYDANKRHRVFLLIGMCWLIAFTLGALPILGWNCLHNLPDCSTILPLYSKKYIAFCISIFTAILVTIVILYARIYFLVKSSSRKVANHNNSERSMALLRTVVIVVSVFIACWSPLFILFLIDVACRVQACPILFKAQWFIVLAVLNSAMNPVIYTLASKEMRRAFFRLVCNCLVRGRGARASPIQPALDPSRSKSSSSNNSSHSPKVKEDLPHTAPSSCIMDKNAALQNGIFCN
RAM network inh: yeast RAM network inhibition. S. cerevisiae dse1pr::URA3 reporter, 5-FOA growth OD615, 2 d; analog-sensitive cbk1-as2 kinase mutant strain. inhibition, % at 50 µM. hit rate 1.8% among 190,000. AID 868;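 active means inhibition above a set limit, 3 SD over mean compound inhibition, cut at about 8.4% in these data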;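 further: 0% = DMSO-only wells with no growth and 100% = 10 µM 1-NA-PP1 full growth; inhibition rescues growth on 5-FOA so higher OD means more RAM inhibition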
KCC2 mod: modulates chloride dependent transport by human KCC2. AID 1456. B-score of Tl+ flux slope (higher = more flux/activation; lower = inhibition) at 10 µM. hit rate 2.2% among 190,000. KCC2 cells, thallium flux FluoZin-2 fluorescence. Q9H2X9;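 active means thallium flux slope and its plate-corrected score both differing from the plate sample mean at a set confidence after two filtering rounds, in either direction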;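 further: slope of fluorescence scaled to starting intensity during 10 to 20 s after thallium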
An asterisk follows results filed as active. Rows were chosen to be rich in hits. Some 5.1% of all compounds tested hit in one or more screens of this group.

Screening Cc1cccc(OCCNC(=O)c2cccc(Oc3ccc(C(F)(F)F)cc3[N+](=O)[O-])c2)c1 returned ROMK mod 0.2, S1P4 agonist 1, S1P4 antagonist -11, S1P3 antag -27, RAM network inh 9.0* and KCC2 mod -0.14.
`O=C(O)c1[nH]c2ccc(Cl)cc2c1CC(=O)N1CCN(c2ccccc2)CC1` gave S1P4 agonist 0, S1P4 antagonist -5, S1P3 antag -12, RAM network inh 11* and KCC2 mod 0.27.
Screening NNC(=O)c1ccc(OCC2CC(c3ccc(Cl)cc3)=NO2)cc1 (centres undefined) returned ROMK mod 0.34, S1P4 agonist -3, S1P4 antagonist 16, S1P3 antag 2 and KCC2 mod -0.22.
For CCC(=O)Nc1cccc(C(=O)/C=C/c2cc(Br)ccc2OC)c1 the results were ROMK mod -0.76, S1P4 agonist 2, S1P4 antagonist 15, RAM network inh 9.6* and KCC2 mod -0.56.
`Cc1ccc(C(=O)COc2ccccc2N2C(=O)c3ccccc3C2=O)cc1` gave S1P4 agonist 1, S1P4 antagonist -12, S1P3 antag 3, RAM network inh 8.8* and KCC2 mod -0.12.
`C=CCSC1=N/C(=C\c2sccc2C)C(=O)S1` gave S1P4 agonist 1, S1P4 antagonist 3, RAM network inh 9.4* and KCC2 mod 1.4.
Screening COc1ccccc1-c1cc(C(=O)Nc2ccccc2SC)no1 returned ROMK mod 0.33, S1P4 agonist 0, S1P4 antagonist -9, S1P3 antag 20, RAM network inh 9.0* and KCC2 mod 0.1.
`COc1ccc(NC(=O)c2c(NC(=O)CNCc3ccco3)sc3c2CCC3)c(OC)c1` gave S1P4 agonist 2, S1P4 antagonist -55, S1P3 antag 70*, RAM network inh 2 and KCC2 mod -0.22.
Screening Cc1nc2ccc(NC(=O)c3ccc(Cl)s3)cc2s1 returned S1P4 agonist -3, S1P4 antagonist -7, S1P3 antag 56*, RAM network inh 1 and KCC2 mod 0.15.
`O=C(Nc1ccccc1Cl)c1ccc(Cl)cc1Cl` gave ROMK mod 1.4, S1P4 agonist 2, S1P4 antagonist -7, S1P3 antag -12, RAM network inh 3 and KCC2 mod -0.37.
CCOc1ccccc1NC(=S)N1CCC(NC(=O)C(C)(C)C)CC1 was read as ROMK mod 0.33, S1P4 agonist 2, S1P4 antagonist -6, S1P3 antag 3, RAM network inh 1 and KCC2 mod 0.89.
Nc1cc(S(=O)(=O)N2CCCCC2)ccc1Oc1ccccc1 was read as ROMK mod -0.82, S1P4 agonist 1, S1P4 antagonist 8, S1P3 antag 5, RAM network inh 4 and KCC2 mod 0.064.
Screening CNS(=O)(=O)c1cccc(C(=O)OCC(=O)Nc2ccc(OC)cc2[N+](=O)[O-])c1 returned ROMK mod -0.063, S1P4 agonist 1, S1P4 antagonist -15, S1P3 antag -7, RAM network inh 4 and KCC2 mod -0.4.
`C/C(CC(=O)Nc1ccc(F)cc1)=N\NC(=O)Cc1csc(N)n1` gave S1P4 agonist 0, S1P4 antagonist -4, S1P3 antag 2, RAM network inh -1 and KCC2 mod 0.7.
Screening N#CC1=C(N)Oc2cc3c(cc2C1c1ccc(Cl)cc1)OCO3 (centres undefined) returned ROMK mod 0.0072, S1P4 agonist 0, S1P4 antagonist -1, S1P3 antag 72*, RAM network inh 3 and KCC2 mod -0.39.
COc1ccc(C(=O)C[n+]2cccc(C)c2)cc1 was read as ROMK mod 0.68, S1P4 agonist 0, S1P4 antagonist -12, S1P3 antag -7, RAM network inh 1 and KCC2 mod 8.1e-05.
Screening COc1ccc(NC(=O)COC(=O)c2ccc(Cl)c(S(N)(=O)=O)c2)c([N+](=O)[O-])c1 returned S1P4 agonist 0, S1P4 antagonist -17, S1P3 antag 3 and KCC2 mod 0.23.
`CC(C)Cn1c(N)c(C(=O)COC(=O)c2ccc(F)cc2)c(=O)n(C)c1=O` gave ROMK mod 0.28, S1P4 agonist 0, S1P4 antagonist -13, S1P3 antag -16, RAM network inh 4 and KCC2 mod -0.69.
`CC1(C)CC(=O)c2cc(NC(=O)c3ccc(F)cc3)c(=O)oc2C1` gave ROMK mod 0.72, S1P4 agonist 1, S1P4 antagonist 0, S1P3 antag -1, RAM network inh 3 and KCC2 mod 0.067.
CCCCNC(=O)CS(=O)Cc1nc(-c2ccc(C)cc2)oc1C (centres undefined) was read as S1P4 agonist 1, S1P4 antagonist -5, S1P3 antag -20 and RAM network inh -1.
`CCOC(=O)C1CCCN(CC(=O)NC2=Nc3ccccc3N=C(C)C2c2ccccc2)C1` (centres undefined) gave ROMK mod -2.1*, S1P4 agonist -2, S1P4 antagonist 1, S1P3 antag -14, RAM network inh 2 and KCC2 mod 0.046.
`Cn1c(CCCOc2ccc(Cl)cc2Cl)nnc1SCC(=O)Nc1ccc(F)c(Cl)c1` gave ROMK mod 0.44, S1P4 agonist 0, S1P4 antagonist 3, S1P3 antag -7, RAM network inh 9.0* and KCC2 mod 0.016.
For CC(C)OC(=O)CSc1nc(Cc2ccccc2)nc2ccccc12 the results were ROMK mod 0.62, S1P4 agonist 1, S1P4 antagonist -13, S1P3 antag -3, RAM network inh 4 and KCC2 mod -1.2.
For COc1ccc2nc3sc(C(=O)NCc4cccs4)c(N)c3cc2c1 the results were ROMK mod 0.22, S1P4 agonist 0, S1P4 antagonist -1, S1P3 antag 54* and RAM network inh 2.
For Oc1c(Cl)cc(Cl)cc1/C=N/Nc1ncc(Br)cn1 the results were ROMK mod 0.094, S1P4 agonist 1, S1P4 antagonist -1, S1P3 antag -2, RAM network inh 3 and KCC2 mod 0.13.
For Nc1nnc(Cc2cccc(Br)c2)s1 the results were ROMK mod -1.4, S1P4 agonist 3, S1P4 antagonist -4, S1P3 antag -15 and KCC2 mod 0.26.
COc1ccccc1OCCNc1cc(N2CCCCC2)ccc1[N+](=O)[O-] was read as ROMK mod 0.036, S1P4 agonist -2, S1P4 antagonist -1, S1P3 antag 0, RAM network inh 11* and KCC2 mod -0.03.
`Cc1ccc(NS(=O)(=O)c2cc(OCC(N)=O)c(C)cc2Cl)cc1C` gave ROMK mod -3.1*, S1P4 agonist 2, S1P4 antagonist -115, RAM network inh 0 and KCC2 mod -0.26.
CSc1nc2sc3c(c2c(=O)n1C)CCCC3 was read as S1P4 agonist -1, S1P4 antagonist -17, S1P3 antag -35, RAM network inh 2 and KCC2 mod -1.6.
For COC(=O)C1C(O)=C(C(C)=Nc2cccc3ccccc23)C(=O)CC1(C)C (centres undefined) the results were S1P4 agonist 0, S1P4 antagonist 5, S1P3 antag -25 and KCC2 mod -0.23.
For CCOC(=O)CSc1ccc(S(=O)(=O)N2CCCCC2)cc1[N+](=O)[O-] the results were ROMK mod -0.4, S1P4 agonist 1, S1P4 antagonist 7, S1P3 antag -4, RAM network inh 8.7* and KCC2 mod -0.61.
